SENP7 block = inhibitors of human SENP7 protease. Q9BQF6. recombinant SENP7, Z-RLRGG-aminoluciferin luminescence, 40 min. inhibition, % at 5 µM. 330,000 compounds, 1.5% hits. AID 434973;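 active means inhibition above about 50% at the single test dose, limit read from the data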;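 further: plate controls were DMSO with enzyme for no effect and no enzyme buffer wells for full effect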
Target sequence (Q9BQF6 706-1050 limits assumed): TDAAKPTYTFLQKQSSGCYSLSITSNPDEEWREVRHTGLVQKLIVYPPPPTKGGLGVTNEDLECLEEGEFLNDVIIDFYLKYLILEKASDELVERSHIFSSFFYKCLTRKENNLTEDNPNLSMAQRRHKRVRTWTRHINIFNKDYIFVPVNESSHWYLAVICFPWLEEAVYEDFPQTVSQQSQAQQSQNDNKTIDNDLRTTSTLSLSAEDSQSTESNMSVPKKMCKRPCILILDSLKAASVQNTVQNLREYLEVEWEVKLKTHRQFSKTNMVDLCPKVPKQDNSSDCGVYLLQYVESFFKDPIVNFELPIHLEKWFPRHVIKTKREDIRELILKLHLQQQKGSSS
SENP8 block-1 = blocks the human protease SENP8. purified SENP8, Z-RLRGG-aminoluciferin cleavage, luminescence. inhibition, % at 10 µM. 330,000 compounds, 1.2% hits; in the data active means inhibition above about 50%
Target sequence (Q96LD8 whole entry, looked up): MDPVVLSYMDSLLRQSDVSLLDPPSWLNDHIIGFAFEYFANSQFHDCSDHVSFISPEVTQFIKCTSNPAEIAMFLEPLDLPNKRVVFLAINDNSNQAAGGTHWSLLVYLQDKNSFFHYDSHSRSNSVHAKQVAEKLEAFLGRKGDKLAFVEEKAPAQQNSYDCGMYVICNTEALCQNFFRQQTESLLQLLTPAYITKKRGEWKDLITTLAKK
SENP8 block-2 = blocks human SENP8 cleavage of Nedd8 substrate | recombinant SENP8, Nedd8 substrate fluorescence | inhibition, % at 20 µM | 360,000 compounds, 0.64% hits; in the data active means inhibition mostly above about 40%, no sharp cut-off; inactive means mostly below about 27%
PPC-1+TRAIL kill = PPC-1 cancer cell killing with TRAIL present. AID 1443. cell killing (% activity), % at 4 µM or 5 µM. 220,000 compounds, 0.41% hits. PPC-1 cells + TRAIL, ATPLite viability luminescence;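 active means cell killing above 50% in the first pass at 4 µM, then a duplicate retest at 5 µM averaging 50% or more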;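 further: plate controls were cells with TRAIL plus DMSO for no effect and medium-only wells lacking cells for full effect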
SENP6 block = SENP6 protease inhibition; Recombinant SENP6 catalytic domain, aminoluciferin luminescence; inhibition, % at 10 µM; 330,000 compounds, 1.8% hits;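 active means inhibition above about 50% at the single tested dose, limit read from the data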;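 further: plate controls were DMSO wells with enzyme for no effect and DMSO wells lacking enzyme for full effect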
C8 TRAIL sens = caspase-8 TRAIL sensitization. inhibition (viability loss, TRAIL sensitization), % at 10 µM. NB7+C8 cells + TRAIL, ATPlite viability luminescence. 360,000 compounds, 1% hits. AID 624354;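 active means compounds causing at least 50% loss of cell viability in the single-dose screen, relative to plate controls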
* hit, by the source's call. An excerpt weighted towards active compounds, which were near 3% of everything screened.

Cc1cccc(C)c1Nc1nc2ccccc2o1 was read as SENP7 block -7, SENP8 block-1 4, SENP8 block-2 20, PPC-1+TRAIL kill 13, SENP6 block -10 and C8 TRAIL sens -11.
Cc1ccc2nc(N3C(=O)C(O)=C(C(=O)c4ccc(C)o4)C3c3ccco3)sc2c1 (configuration not stated) was read as SENP7 block 76*, SENP8 block-1 64*, SENP8 block-2 -132, SENP6 block 78* and C8 TRAIL sens -19.
CC(=O)Nc1cccc(C(=O)Nc2cc(C(F)(F)F)ccc2-n2cncn2)c1 was read as SENP8 block-2 12 and C8 TRAIL sens -11.
Screening CCS(=O)(=O)c1ccc(N=Nc2ccc(O)c3ncccc23)c(OC)c1 returned SENP7 block 7, SENP8 block-1 2, SENP8 block-2 24, PPC-1+TRAIL kill -11, SENP6 block 10 and C8 TRAIL sens 70*.
Cc1ccc(NC(=O)/C=C2\NC(=O)CS2)cc1 was read as SENP7 block 6, SENP8 block-1 -5, SENP8 block-2 1, SENP6 block -11 and C8 TRAIL sens 17.
For C=CCN=c1scc(-c2ccco2)n1/N=C/c1ccc(O)c(O)c1O the results were SENP7 block -5, SENP8 block-1 -8, SENP8 block-2 51*, PPC-1+TRAIL kill 13, SENP6 block -10 and C8 TRAIL sens 6.
Cc1nn(-c2ccccc2)c(Cl)c1/C=N/NC(=O)OC(C)(C)C was read as SENP7 block -12, SENP8 block-1 -9, SENP8 block-2 1, PPC-1+TRAIL kill 0, SENP6 block -15 and C8 TRAIL sens 39.
For CC(=O)c1cc(C(=O)Nc2ccc3ccccc3c2)c(C)o1 the results were SENP7 block 1, SENP8 block-1 -10, SENP8 block-2 -16, SENP6 block -6 and C8 TRAIL sens 0.
`Cc1nn(-c2ccccc2)c(C)c1NC(=O)COC(=O)c1cc(Br)ccc1O` gave SENP7 block 11, SENP8 block-1 -11, SENP8 block-2 -64, SENP6 block -7 and C8 TRAIL sens -1.
For Cc1ccc(C(=O)Nc2ccc(N3CCCCC3)cc2)cc1 the results were SENP7 block -9, SENP8 block-1 -19, SENP8 block-2 12, SENP6 block -7 and C8 TRAIL sens 47.
Screening COc1ccc(/C(N)=N/OC(=O)c2ccc(OC)c([N+](=O)[O-])c2)cc1OC returned SENP7 block 4, SENP8 block-1 10, SENP8 block-2 11, PPC-1+TRAIL kill 3, SENP6 block 3 and C8 TRAIL sens 64*.
For CCCC(C(=O)Nc1ccncc1)c1ccccc1 (configuration not stated) the results were SENP7 block -1, SENP8 block-1 1, SENP8 block-2 14, SENP6 block 8 and C8 TRAIL sens 9.
`CCN(CC(=O)N1CCc2ccccc2C1)S(=O)(=O)c1ccc2ccccc2c1` gave SENP7 block -4, SENP8 block-1 -17, SENP8 block-2 16, PPC-1+TRAIL kill 23, SENP6 block -10 and C8 TRAIL sens 55*.
Screening CC(C)NC(=O)c1cc(C2CCCCN2C(=O)c2ccc(C#N)cc2)on1 (configuration not stated) returned SENP8 block-2 24 and C8 TRAIL sens -10.
Nc1nc2cc(Br)ccc2o1 was read as SENP8 block-2 9 and C8 TRAIL sens 4.
Screening O=C(NCCC1=CCCCC1)c1coc(=O)c(Br)c1 returned SENP7 block 3, SENP8 block-1 6, SENP8 block-2 -37, PPC-1+TRAIL kill 10, SENP6 block -9 and C8 TRAIL sens 53*.
Screening COc1ccc(C(=O)Nc2ccccc2)cc1NC(=O)c1cccs1 returned SENP7 block 16, SENP8 block-1 -8, SENP8 block-2 4, SENP6 block -9 and C8 TRAIL sens 5.
Screening O=C(Nc1cccc(Cl)c1)c1ccc2c(=O)n3c(nc2c1)CCCCC3 returned SENP7 block 80*, SENP8 block-1 64*, SENP8 block-2 -5, PPC-1+TRAIL kill 15, SENP6 block 84* and C8 TRAIL sens 41.
Screening CCCCC[n+]1ccn(C2=C([O-])c3ccccc3C(=O)/C2=N\S(=O)(=O)c2ccc(Br)cc2)c1 returned SENP7 block 7, SENP8 block-1 16, SENP8 block-2 80*, PPC-1+TRAIL kill -2, SENP6 block 35 and C8 TRAIL sens 48.
`CN1/C(=C/c2cc[n+](C)c3ccccc23)C=Cc2ccccc21` gave SENP8 block-2 58* and C8 TRAIL sens 19.
Screening C=CCO/N=C(/C)c1ccc(Oc2cnccn2)cc1 returned SENP7 block -1, SENP8 block-1 -1, SENP8 block-2 10, PPC-1+TRAIL kill -12, SENP6 block -8 and C8 TRAIL sens -2.
Screening COc1ccc2nc(N3C(=O)CNC3=S)sc2c1 returned SENP7 block 43, SENP8 block-1 29, SENP8 block-2 -13, PPC-1+TRAIL kill 35, SENP6 block 43 and C8 TRAIL sens 50*.
Screening CCC1=C(CC2NCCc3ccccc32)CC2c3cc(OC)c(OC)cc3CCN2C1 (configuration not stated) returned SENP8 block-2 -235 and C8 TRAIL sens 23.
For c1ccc(Cc2ccc(OCCn3cncn3)cc2)cc1 the results were SENP7 block -6, SENP8 block-1 -6, SENP8 block-2 21, PPC-1+TRAIL kill 7, SENP6 block -5 and C8 TRAIL sens -5.
COc1ccc(C)cc1C1=Nc2ccccc2C1(C)C was read as SENP7 block 1, SENP8 block-1 4, SENP8 block-2 -46, PPC-1+TRAIL kill 8, SENP6 block -5 and C8 TRAIL sens 2.
For O=C1/C(=C\c2ccccc2)CN(C(=O)CCN2CCCCC2)C/C1=C/c1ccccc1 the results were SENP8 block-2 14 and C8 TRAIL sens 91*.
For Cc1ccc(C(C(=O)NC2CCCC2)N(Cc2ccc3c(c2)OCO3)C(=O)c2snc(C(N)=O)c2N)cc1 (configuration not stated) the results were SENP7 block 1, SENP8 block-1 -2, SENP8 block-2 -386, PPC-1+TRAIL kill 17, SENP6 block -2 and C8 TRAIL sens -3.
`Cc1ccccc1/C=C/c1nc2ccccc2c(=O)[nH]1` gave SENP7 block 86*, SENP8 block-1 69*, SENP8 block-2 -71, PPC-1+TRAIL kill 25, SENP6 block 12 and C8 TRAIL sens 54*.
Screening COc1ccccc1NC(CC(=O)c1ccccc1)C(=O)OCC(=O)c1ccc(C)c(C)c1 (configuration not stated) returned SENP7 block 2, SENP8 block-1 -10, SENP8 block-2 26, PPC-1+TRAIL kill 29, SENP6 block 12 and C8 TRAIL sens 58*.
For COc1ccc(C(=O)O/N=C(\N)c2ccccn2)c(OC)c1 the results were SENP7 block 32, SENP8 block-1 8, SENP8 block-2 3, PPC-1+TRAIL kill 45, SENP6 block 22 and C8 TRAIL sens 62*.
For CCN(CC)CCNc1cccc2sc3ccccc3c(=O)c12 the results were SENP8 block-2 44* and C8 TRAIL sens 22.

Screens from PubChem BioAssay.
